The whole screen tested about 65,000 compounds, of which about 95 (0.1%) were called active.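 The calls were made as follows: active = inhibition above the screen-wide mean inhibition plus 3 SD (cut at about 21% in these data); inactive = the rest.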 Shown is part of a subset that was picked to be rich in actives.
target: cAMP-dependent protein kinase catalytic subunit alpha (Homo sapiens) (UniProt P17612); assay: PKA catalytic subunit kinase inhibition – biochemical, ATP-depletion luminescence, Kemptide substrate, primary screen (AID 524); conditions: PKA Kemptide phosphorylation, Kinase-Glo ATP luminescence; at 6 µM; hits give high values

inhibition, inactive:
CCOC(=O)c1ccc(N2C(=O)CC(Sc3nc(O)c(CC)c(=O)[nH]3)C2=O)cc1 (stereo not drawn) 7.3%
O=C(COC(=O)c1ccc2c(c1)OCCO2)NCc1ccccc1 5.2%
CCn1c(=O)cc(OCC(=O)NCCCN2CCN(c3cccc(Cl)c3)CC2)c2ccccc21 9.2%
CN1CCCc2cc(C#N)c(=O)[nH]c21 11.8%
CN1C(=O)CC(N2CCN(c3ccccn3)CC2)C1=O (stereo not drawn) 0.2%
O=C(C1CCN(c2nnc(-n3cccc3)s2)CC1)N1CCc2ccccc2C1 -3.8%
CCOc1ccc(C(=O)Nc2cc(OC)ccc2OC)cc1 -1.4%
CCCC(NC(=O)c1ccccc1)c1nc2ccccc2n1Cc1ccc(C(=O)OC)o1 (stereo not drawn) 9.3%
CCn1c(SCC(=O)Nc2cccc(F)c2)nnc1-c1cc2cc(Br)ccc2o1 10.1%
CCOc1ccc(NC(=O)N(CCC(C)C)C(C)c2ccco2)cc1 (stereo not drawn) 4.9%
CCOc1cc(/C=N/n2cnnc2)c(Br)cc1O 6.7%
COc1cc(C2C3C(=O)N(c4ccccc4)C(=O)C3ON2c2ccccc2)ccc1O (stereo not drawn) 4.7%
Cc1cc(NC(=O)c2cccc(N3C(=O)CCC3=O)c2)no1 -4%
C=CCNc1nc(C)nc(OC)n1 4.4%
O=c1c2ccccc2[nH]c(=S)n1CCN1CCC(=C(c2ccc(F)cc2)c2ccc(F)cc2)CC1 -4.7%
C/C(=C\C(=O)c1ccc(Br)cc1)N1CCCCC1 0.7%
CC(C)C(=O)Nc1c(C(=O)c2ccc(F)cc2)oc2ccccc12 2.9%
Cc1ccc(C)c(NC(=O)CSc2nnc(Cc3cccn3C)n2-c2ccc(F)cc2)c1 7.2%
COc1ccc2c(CC(=O)Nc3nnc(C4CC4)s3)coc2c1 10.2%
CCCCNc1nc2c(c(=O)[nH]c(=O)n2C)n1CCOc1ccccc1 -1.2%
CC(=O)Oc1ccc(C(=O)Nc2nccs2)cc1 -2.3%
O=C(Cn1c(=O)n(Cc2ccco2)c(=O)c2ccccc21)NCC1CCCO1 (stereo not drawn) 7.1%
Cc1ccccc1C(=O)NCCN=C1NS(=O)(=O)c2ccccc21 11.6%
CCOC(=O)C1CCN(C(=O)Cn2cc(C#N)c3ccccc32)CC1 4.3%
N#Cc1ccc(COC(=O)Cn2nnc(-c3ccccc3)n2)cc1 10.9%
COc1cccc2cc(C(C)N(CCCN3CCOCC3)C(=O)Nc3ccc(Cl)cc3)oc12 (stereo not drawn) 0.5%
CC1=Nn2c(nnc2-c2ccccc2)SC1 4.2%
COC(=O)c1ccc(NC(=O)c2ccco2)cc1 -3.7%
Cn1c(=NC(=O)CSCC(=O)N2CCOCC2)sc2ccccc21 7.1%
Cc1nc2ccc(S(=O)(=O)NCC(=O)NCCN3CCCCC3C)cc2s1 (stereo not drawn) -5.1%
COc1cc2[nH]c(=S)n(Cc3ccc(C)o3)c(=O)c2cc1OC 1.2%
CC1(C)C2CCC1(C)C(OC(=O)CCn1ccnc1)C2 (stereo not drawn) 7.3%
Cc1cccc(CC(=O)Nc2c3c(nn2-c2cccc(Cl)c2)CS(=O)C3)c1 (stereo not drawn) 9.5%
COC(=O)C(C)N(C#N)c1nc(C)nc(C)n1 (stereo not drawn) -1.3%
Nc1nnc(SCCN2C(=O)c3ccccc3S2(=O)=O)s1 6.6%
COc1ccc(CCN=C2SCC(=O)N2C)cc1OC 5.5%
COc1ccc(C)c2sc(=NC(=O)c3ccc(C#N)cc3)n(C)c12 3.2%
Cc1cc(/C=N/n2cnnc2)c(C)n1-c1cccc(C(=O)O)c1 7.1%

Reference: PubChem BioAssay AID524 (The Scripps Research Institute Molecular Screening Center, 2006)
